Source: PubChem BioAssay (NCATS)
Where “and” joins values, the source holds several entries; their conditions need not be identical. Identical values can stand only once. Inconclusive results are not listed. Calls of active or inactive are those of the source. Unless noted, calls follow the shape of the dose curve; as a rule, active = well fitted curve in the direction sought with a large enough effect; inconclusive = small, poorly fitted or top-dose-only effect, or another doubt; inactive = no such curve, though single readings can be large; an effect the other way counts as inactive or inconclusive.

Tests used:
[1] = Validation screen for small molecules that induce genotoxicity in human embryonic kidney (HEK293T) cells expressing luciferase-tagged ELG1 (AID 493106); also: 0% is about no effect
How it was run: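 In this validation screen, increased ELG1-luciferase signal flags compounds causing genetic stress. HEK293T reporter cells are treated 16 hr (37 °C, 5% CO2), developed with ONE-Glo for 30 min at room temperature, and imaged on a CCD-based reader.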

[2] = target: Thyrotropin-releasing hormone receptor (Homo sapiens) (UniProt P34981); experiment: qHTS for Small Molecule Agonists and Allosteric Enhancers of Human TRH Receptor: Validation Screen for Agonists (AID 493127;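 active = calcium activation more than 3 SD above the typical response in the agonist read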;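 also: intracellular calcium rise by fluo-8 fluorescence before TRH EC20 addition; 0% is about no effect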); conditions: TRH receptor agonist cell assay; at 2 µM; stronger effect = higher value
How it was run: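 Kinetic fluorescence assay of agonist-induced calcium release: overnight-plated TRHR cells, room-temperature fluo-8 loading, baseline then compound addition with per-second reads.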

[3] = Nrf2 qHTS screen for inhibitors: Validation (AID 493153; active = well fitted inhibition curve with a large enough effect in the main read-out, with a control signal flat, not every such curve was filed as active); conditions: Potency: luciferase luminescence; viability change: measured here: cytotoxicity max response
How it was run: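 In this counterscreened reporter format, each well gives two signals: CellTiter-Fluor fluorescence for cytotoxicity and ARE-luciferase luminescence for Nrf2 function. A549 ARE_Fluc cells in 5% FBS OPTI-MEM were exposed to compound titrations for 18-24 h.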

[4] = qHTS for Inhibitors of Cell Surface uPA Generation: Validation Assay (AID 493164);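 also: RAW 264.7 macrophage cells exposed to compound for 18 h; 0% is about no effect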
How it was run: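 Compounds are titrated over seven points (2.45 nM–38.3 uM final) onto pre-plated RAW 264.7 cells and incubated for 18 h. Retained intracellular ATP, measured with ATP-Lite, indicates blocked lethal factor entry.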

[5] = target: Galactokinase (Homo sapiens) (UniProt P51570); experiment: qHTS Validation Assay for Inhibitors of Human Galactokinase (GALK) (AID 493189); also: 0% is about no effect
How it was run: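 Inhibition was measured as remaining ATP, detected by luciferase luminescence after a 1 h room-temperature reaction. Final conditions: 5 nM GALK, 100 uM galactose, 35 uM ATP, pH 8.0 HEPES buffer.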

[6] = Validation screen for small molecules that induce DNA re-replication in SW480 colon adenocarcinoma cells (AID 504364); also: 0% is about no effect
How it was run: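 Hoechst-stained SW480 nuclei, imaged at 405 nm excitation after 48 hr compound exposure, were counted for elevated DNA content as the re-replication signal.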

[7] = target: Peptidyl-prolyl cis-trans isomerase NIMA-interacting 1 (Homo sapiens) (UniProt Q13526); experiment: qHTS Validation Assay to Find Inhibitors of Pin1 (AID 504536; active = well fitted inhibition curve with a large enough effect in the polarisation, with a control signal flat, not every such curve was filed as active; the % refers to the polarisation;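 also: 0% = full Pin1 enzyme wells and -100% = no-enzyme wells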)
How it was run: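 Fluorescence polarization competition: compounds (titration) displace HiFluor-488-labeled Pin1-1b peptide from Pin1 (0.3 uM final) in pH 7.5 HEPES buffer with DTT, 10 min at room temperature; %Activity normalized to no-enzyme wells, curves fitted.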

[8] = target: Phosphoglycerate kinase, glycosomal (Trypanosoma brucei brucei) (UniProt P07378); experiment: qHTS Validation Assay to Find Inhibitors of Phosphoglycerate Kinase (AID 504547); also: potency is read from the fitted curve at half-maximal effect
How it was run: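 Compounds are pinned into the substrate/PGK mixture, and GAPDH (100nM final) is added to start the reaction by producing 1,3-BPG. After 60 minutes at room temperature, Kinase-Glo Plus is added and luminescence is measured 10 minutes later.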

[9] = target: phosphoglycerate mutase (Leishmania major) (UniProt Q4Q090); experiment: qHTS Validation Assay to Find Inhibitors of Phosphoglycerate Mutase (AID 504548); also: series mostly up to about 58 µM; % is scaled to controls: 0 for no effect and ±100 for the full control effect
How it was run: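 Lm PGAM at 1.25 nM final with substrate in 100 mM TEA pH 7.6, 5 mM MgCl2, 0.01% Tween-20; 45 min at room temperature. Kinase-GloPlus added, 10 min, end-point luminescence read.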

[10] = target: ATPase family AAA domain-containing protein 5 (Homo sapiens) (UniProt Q96QE3); experiment: Validation screen for small molecules that inhibit ELG1-dependent DNA repair in human embryonic kidney (HEK293T) cells expressing luciferase-tagged ELG1 (AID 493107); also: nearly all actives have a fitted effect of over 70% in size; also: potency is read from the fitted curve at half-maximal effect
How it was run: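 Compounds reducing 5-fluorouridine-driven ELG1-luciferase signal in HEK293T cells were scored; exposure lasted 16 hr at 37 °C with luminescence detected via ONE-Glo.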

Galactokinase (Homo sapiens), sequence (P51570 whole entry, looked up): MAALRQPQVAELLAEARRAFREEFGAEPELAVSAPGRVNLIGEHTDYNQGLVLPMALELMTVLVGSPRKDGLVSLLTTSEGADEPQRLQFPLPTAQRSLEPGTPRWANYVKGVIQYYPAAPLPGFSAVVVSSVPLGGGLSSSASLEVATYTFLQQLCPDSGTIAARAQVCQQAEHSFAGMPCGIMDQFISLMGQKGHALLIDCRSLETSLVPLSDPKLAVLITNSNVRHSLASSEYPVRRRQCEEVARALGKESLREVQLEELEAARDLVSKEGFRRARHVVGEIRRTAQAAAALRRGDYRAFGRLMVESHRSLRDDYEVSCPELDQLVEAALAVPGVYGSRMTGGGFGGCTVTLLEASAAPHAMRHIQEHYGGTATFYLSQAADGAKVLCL
Thyrotropin-releasing hormone receptor (Homo sapiens), sequence (P34981 whole entry, looked up): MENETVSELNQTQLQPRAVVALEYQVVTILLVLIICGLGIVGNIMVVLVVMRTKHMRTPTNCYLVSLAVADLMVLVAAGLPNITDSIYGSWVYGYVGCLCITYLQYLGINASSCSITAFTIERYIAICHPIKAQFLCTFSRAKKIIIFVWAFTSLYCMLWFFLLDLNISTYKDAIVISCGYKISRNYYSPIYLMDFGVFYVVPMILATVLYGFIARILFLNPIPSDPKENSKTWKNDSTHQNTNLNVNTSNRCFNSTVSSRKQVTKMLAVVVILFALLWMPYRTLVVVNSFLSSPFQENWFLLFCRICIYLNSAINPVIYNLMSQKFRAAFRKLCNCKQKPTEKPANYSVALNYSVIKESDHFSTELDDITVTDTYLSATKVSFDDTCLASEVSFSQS
ATPase family AAA domain-containing protein 5 (Homo sapiens), sequence (Q96QE3 whole entry, looked up, the tested form may be a part): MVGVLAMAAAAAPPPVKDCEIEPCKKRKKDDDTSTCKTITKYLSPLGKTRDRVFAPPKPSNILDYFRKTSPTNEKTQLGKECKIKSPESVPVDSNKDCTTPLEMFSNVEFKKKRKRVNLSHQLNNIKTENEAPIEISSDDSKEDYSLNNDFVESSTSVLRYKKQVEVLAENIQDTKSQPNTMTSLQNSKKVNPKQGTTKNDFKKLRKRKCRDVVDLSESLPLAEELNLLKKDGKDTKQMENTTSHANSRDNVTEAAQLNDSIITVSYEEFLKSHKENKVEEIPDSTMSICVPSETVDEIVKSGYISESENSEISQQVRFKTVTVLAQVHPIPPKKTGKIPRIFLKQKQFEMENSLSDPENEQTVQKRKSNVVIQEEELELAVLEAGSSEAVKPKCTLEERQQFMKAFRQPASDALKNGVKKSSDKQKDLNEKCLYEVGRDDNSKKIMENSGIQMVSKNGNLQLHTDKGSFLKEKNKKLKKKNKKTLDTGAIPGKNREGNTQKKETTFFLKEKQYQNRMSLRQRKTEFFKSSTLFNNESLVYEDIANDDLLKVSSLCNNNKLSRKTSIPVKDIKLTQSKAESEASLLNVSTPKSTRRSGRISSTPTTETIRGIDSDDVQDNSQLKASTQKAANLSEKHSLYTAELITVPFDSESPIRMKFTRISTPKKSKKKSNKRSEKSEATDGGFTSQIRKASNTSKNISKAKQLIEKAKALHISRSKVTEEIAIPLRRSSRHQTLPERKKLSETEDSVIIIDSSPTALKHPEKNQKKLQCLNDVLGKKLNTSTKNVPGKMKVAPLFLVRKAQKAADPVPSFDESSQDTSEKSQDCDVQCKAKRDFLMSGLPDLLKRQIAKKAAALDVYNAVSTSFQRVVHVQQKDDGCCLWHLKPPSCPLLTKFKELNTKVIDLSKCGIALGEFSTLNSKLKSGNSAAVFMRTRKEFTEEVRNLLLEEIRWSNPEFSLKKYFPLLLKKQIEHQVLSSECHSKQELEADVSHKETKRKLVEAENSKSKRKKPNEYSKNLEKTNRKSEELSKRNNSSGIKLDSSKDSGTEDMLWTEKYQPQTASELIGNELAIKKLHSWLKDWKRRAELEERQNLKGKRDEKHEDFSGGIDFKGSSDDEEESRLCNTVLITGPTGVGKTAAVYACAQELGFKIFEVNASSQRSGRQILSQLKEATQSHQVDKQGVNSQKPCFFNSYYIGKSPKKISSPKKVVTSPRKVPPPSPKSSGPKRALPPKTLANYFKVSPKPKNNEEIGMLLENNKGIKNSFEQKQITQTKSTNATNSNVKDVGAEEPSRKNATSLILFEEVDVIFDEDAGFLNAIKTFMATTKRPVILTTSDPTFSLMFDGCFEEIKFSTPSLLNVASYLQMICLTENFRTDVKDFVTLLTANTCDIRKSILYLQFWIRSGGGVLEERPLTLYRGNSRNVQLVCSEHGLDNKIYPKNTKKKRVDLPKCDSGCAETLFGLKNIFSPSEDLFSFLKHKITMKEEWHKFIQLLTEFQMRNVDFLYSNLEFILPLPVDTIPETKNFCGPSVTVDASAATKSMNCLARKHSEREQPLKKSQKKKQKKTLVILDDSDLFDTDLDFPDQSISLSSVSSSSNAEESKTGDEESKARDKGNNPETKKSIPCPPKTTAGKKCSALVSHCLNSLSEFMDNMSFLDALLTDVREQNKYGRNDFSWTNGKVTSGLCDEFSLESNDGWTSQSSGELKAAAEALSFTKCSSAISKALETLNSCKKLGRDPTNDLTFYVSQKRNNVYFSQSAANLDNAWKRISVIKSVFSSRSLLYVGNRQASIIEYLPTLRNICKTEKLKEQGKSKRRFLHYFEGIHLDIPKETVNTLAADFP
phosphoglycerate mutase (Leishmania major), sequence (Q4Q090 1-553): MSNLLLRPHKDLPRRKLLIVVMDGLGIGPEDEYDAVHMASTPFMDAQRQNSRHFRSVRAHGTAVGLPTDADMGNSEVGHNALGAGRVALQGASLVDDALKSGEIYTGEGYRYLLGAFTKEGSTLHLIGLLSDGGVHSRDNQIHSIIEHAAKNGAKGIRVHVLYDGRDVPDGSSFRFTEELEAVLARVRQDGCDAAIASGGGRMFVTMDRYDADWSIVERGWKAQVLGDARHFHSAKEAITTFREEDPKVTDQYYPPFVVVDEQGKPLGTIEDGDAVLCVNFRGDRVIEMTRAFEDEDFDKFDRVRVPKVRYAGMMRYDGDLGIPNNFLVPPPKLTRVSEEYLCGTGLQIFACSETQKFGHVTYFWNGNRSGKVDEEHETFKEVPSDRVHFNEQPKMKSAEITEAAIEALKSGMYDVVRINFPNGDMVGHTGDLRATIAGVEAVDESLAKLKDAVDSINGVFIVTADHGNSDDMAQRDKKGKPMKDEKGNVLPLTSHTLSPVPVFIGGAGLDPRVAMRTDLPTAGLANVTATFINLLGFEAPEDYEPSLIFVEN
Peptidyl-prolyl cis-trans isomerase NIMA-interacting 1 (Homo sapiens), sequence (Q13526 whole entry, looked up): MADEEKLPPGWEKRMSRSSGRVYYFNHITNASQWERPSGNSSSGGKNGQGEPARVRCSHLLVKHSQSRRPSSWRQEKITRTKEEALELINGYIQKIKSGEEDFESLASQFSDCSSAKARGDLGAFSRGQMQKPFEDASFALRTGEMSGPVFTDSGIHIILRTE
Phosphoglycerate kinase, glycosomal (Trypanosoma brucei brucei), sequence (P07378 whole entry, looked up): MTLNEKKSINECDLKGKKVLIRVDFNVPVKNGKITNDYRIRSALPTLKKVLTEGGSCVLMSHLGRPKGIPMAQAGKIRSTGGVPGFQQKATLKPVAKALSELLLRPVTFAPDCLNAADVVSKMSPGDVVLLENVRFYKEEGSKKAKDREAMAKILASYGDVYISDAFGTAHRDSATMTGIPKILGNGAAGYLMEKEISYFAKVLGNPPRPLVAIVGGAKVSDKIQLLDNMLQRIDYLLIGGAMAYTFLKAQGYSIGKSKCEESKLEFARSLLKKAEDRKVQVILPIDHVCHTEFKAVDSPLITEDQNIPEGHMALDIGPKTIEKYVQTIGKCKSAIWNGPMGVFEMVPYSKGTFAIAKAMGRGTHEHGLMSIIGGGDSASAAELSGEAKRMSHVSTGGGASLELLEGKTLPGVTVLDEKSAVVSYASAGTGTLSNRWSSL

CC(CCc1ccc(O)cc1)NCCc1ccc(O)c(O)c1 (stereo unspecified)
2.92%: viability change [3]
inactive: Potency [1] | activation [2] 1.06% | Potency [3] | outcome [4] | Potency [5] | Potency [6] | Potency [7] | Potency [8] | outcome [9]

NCCc1cnc[nH]1
inactive: Potency [1] | Potency [10] | activation [2] 1.06% | Potency [3] | outcome [4] | Potency [5] | Potency [6] | Potency [7] | Potency [8] | outcome [9]
1.05%: viability change [3]

C[C@](N)(Cc1ccc(O)c(O)c1)C(=O)O
0.569%: viability change [3]
active: Potency [8] 2.13 µM
inactive: Potency [1] | Potency [10] | activation [2] 1.25% | Potency [3] | outcome [4] | Potency [5] | Potency [6] | Potency [7]

Clc1ccc(C(c2ccccc2Cl)C(Cl)Cl)cc1 (stereo unspecified)
inactive: Potency [1] | Potency [10] | activation [2] 1.38% | outcome [4] | Potency [5] | Potency [6] | Potency [7] | Potency [8] | outcome [9]

CC1COc2c(N3CCN(C)CC3)c(F)cc3c(=O)c(C(=O)O)cn1c23 (stereo unspecified)
6.09%: viability change [3]
inactive: Potency [1] | Potency [10] | activation [2] 1% | Potency [3] | outcome [4] | Potency [5] | Potency [6] | Potency [7] | Potency [8] | outcome [9]

Cc1cn([C@H]2C=C[C@@H](CO)O2)c(=O)[nH]c1=O
inactive: Potency [1] | Potency [10] | Potency [3] | outcome [4] | Potency [5] | Potency [6] | Potency [7] | Potency [8] | outcome [9]
0.63%: viability change [3]

C[C@H]1c2cccc(O)c2C(O)=C2C(=O)[C@]3(O)C(O)=C(C(N)=O)C(=O)[C@@H](N(C)C)[C@@H]3[C@@H](O)[C@@H]21
inactive: Potency [1] | Potency [10] | outcome [4] | Potency [7] | Potency [8] | outcome [9]

O=C1c2c(O)ccc(O)c2C(=O)c2c(NCCNCCO)ccc(NCCNCCO)c21
active: Potency [10] 4.61 µM
inactive: Potency [1] | activation [2] 0.938% | outcome [4] | Potency [5] | Potency [6] | Potency [7]

CN(C)CCCN1c2ccccc2CCc2ccc(Cl)cc21
inactive: Potency [1] | activation [2] 1.88% | Potency [3] | outcome [4] | Potency [5] | Potency [6] | Potency [7] | Potency [8]
-5.04%: viability change [3]

COc1cc2nc(N3CCN(C(=O)C4COc5ccccc5O4)CC3)nc(N)c2cc1OC (stereo unspecified)
active: Potency [10] 23.1 µM
-11.8%: viability change [3]
inactive: Potency [1] | Potency [3] | outcome [4] | Potency [5] | Potency [6] | Potency [7] | Potency [8] | outcome [9]

O=C(C1CCCCC1)N1CC(=O)N2CCc3ccccc3C2C1 (stereo unspecified)
inactive: Potency [1] | Potency [10] | activation [2] 0.312% | outcome [4] | Potency [5] | Potency [6] | Potency [7] | Potency [8] | outcome [9]

CC12CC3CC(C)(C1)CC(N)(C3)C2
-3.89%: viability change [3]
inactive: Potency [1] | Potency [10] | Potency [3] | outcome [4] | Potency [5] | Potency [6] | Potency [7] | Potency [8] | outcome [9]

Nc1ccn([C@H]2CC[C@@H](CO)O2)c(=O)n1
-1.24%: viability change [3]
inactive: Potency [1] | activation [2] 0.938% | Potency [3] | outcome [4] | Potency [5] | Potency [6] | Potency [7] | Potency [8] | outcome [9]

CS(=O)(=O)Nc1ccc([N+](=O)[O-])cc1Oc1ccccc1
inactive: Potency [1] | Potency [10] | activation [2] 1% | Potency [6] | Potency [7]

CN1C(C(=O)Nc2ccccn2)=C(O)c2ccccc2S1(=O)=O
inactive: Potency [1] | Potency [10] | activation [2] 0.812% | outcome [4] | Potency [5] | Potency [6] | Potency [7] | Potency [8] | outcome [9]

CCOC(=O)C(C)(C)Oc1ccc(Cl)cc1
-5.48%: viability change [3]
inactive: Potency [1] | Potency [10] | activation [2] -8.94% | Potency [3] | outcome [4] | Potency [5] | Potency [6] | Potency [7] | Potency [8] | outcome [9]

CC(C)NCC(O)c1ccc(O)c(O)c1 (stereo unspecified)
-5.16%: viability change [3]
inactive: Potency [1] | Potency [10] | activation [2] 0.688% and 0.188% | Potency [3] | outcome [4] | Potency [5] | Potency [6] | Potency [7] | Potency [8]

CN1CCN(CCCN2c3ccccc3Sc3ccc(Cl)cc32)CC1
inactive: Potency [1] | Potency [10] | outcome [4] | Potency [5] | Potency [7] | Potency [8] | outcome [9]

CCc1cccc2c3c([nH]c12)C(CC)(CC(=O)O)OCC3 (stereo unspecified)
inactive: Potency [1] | Potency [10] | Potency [3] | outcome [4] | Potency [5] | Potency [6] | Potency [7] | Potency [8] | outcome [9]
-5.62%: viability change [3]

Cn1cnc2c1c(=O)[nH]c(=O)n2C
-9.08%: viability change [3]
inactive: Potency [1] | Potency [10] | activation [2] 0.562% | Potency [3] | outcome [4] | Potency [5] | Potency [6] | Potency [7] | Potency [8] | outcome [9]

O=C1Cc2cc(CCN3CCN(c4nsc5ccccc45)CC3)c(Cl)cc2N1
inactive: Potency [1] | Potency [3] | outcome [4] | Potency [7] | Potency [8] | outcome [9]
active: Potency [10] 9.2 µM
-17.6%: viability change [3]

OCCN(CCO)c1nc(N2CCCCC2)c2nc(N(CCO)CCO)nc(N3CCCCC3)c2n1
active: Potency [10] 0.231 µM
inactive: Potency [1] | activation [2] 25.4% | outcome [4] | Potency [5] | Potency [6] | Potency [8] | outcome [9]
